# Pf growth 96h: inhibits malaria parasite growth, 96 h. P. falciparum luciferase reporter growth, 96 h. Potency, µM (series often up to 28.7 µM), hits mostly inhibitors. hit rate 6.9% among 320,000. AID 504834
#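 Plates of compound plus infected erythrocytes (2% hematocrit, 0.05% parasitemia final) incubate 96 hours, 37 C, 5% CO2. Detection reagent added; reduced luminescence from the parasites' luciferase reporter flags inhibition.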
# HCMV inh: human cytomegalovirus inhibition; HFF cells, HCMV-luciferase reporter, 72 h; active compounds read low; activity change, negative = inhibition, % at 57.5 µM; hit rate 4.5% among 410,000; AID 1259415; in the data active = activity change below about -60%; inconclusive = no clear call, values can overlap the other calls; inactive = above about -39%
#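 Two compound doses tested in HFFs infected with HCMV-luciferase, MOI 1 PFU/cell, 72 h at 37C. Lysate luminescence read with OneGlo; data normalized against buffer-only and 10uM Salinomycin inhibitor controls.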
# Pf growth 48h: P. falciparum growth inhibition at 48 hours (one generation). AID 504832. Potency, µM (series often up to 28.7 µM), usual class: inhibitors. hit rate 5.9% among 310,000. P. falciparum luciferase growth in erythrocytes, 48 h
#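 Luminescence readout; reporter = integrated firefly luciferase in P. falciparum. RBC culture at 2% hematocrit, 0.1% parasitemia final, 37 C/5% CO2; decreased signal taken as growth inhibition.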
# Shiga inhibitor: blocks Shiga toxin action in Vero cells; inhibition, % at 38.7 µM; Vero cells, Shiga toxin protein synthesis inhibition reporter; AID 2315; hit rate 9.2% among 290,000; in the data active = inhibition mostly above about 28%, no sharp cut-off; inactive = mostly below about 43%
# Cycloheximide cs: counter-screen hit for Shiga toxin inhibitors, cycloheximide. cell reporter, cycloheximide protein synthesis inhibition counterscreen. max response, %. hit rate 12% among 300,000. AID 2314; in the data active = max response mostly above about 13%, no sharp cut-off; inactive = mostly below about 14%; also: read at 38.3 µM for the half of the compounds with a filed dose
# Hits are given with their value; . = inactive; ? = inconclusive; / = no result shown. In the library only some 20% were active in any assay of this set; here they are far more common. Unless noted, calls follow the shape of the dose curve; as a rule, active = well fitted inhibition curve with a large enough effect; inconclusive = small, poorly fitted or top-dose-only effect, or another doubt; inactive = no such curve, though single readings can be large or run the other way.
SMILES,Pf growth 96h,HCMV inh,Pf growth 48h,Shiga inhibitor,Cycloheximide cs
CC[C@@H]1C(c2ccc(F)cc2)=NN(c2ccc(Br)cc2)[C@H]1C(=O)N1CCOC1=O,/,.,/,.,.
N/C(=N\O)c1ccc(N2CCN(c3ncccc3C(F)(F)F)CC2)nc1,.,.,.,73,39
COc1ccccc1NC(=O)CSc1nnnn1C1CCCCC1,.,.,.,.,.
O=[N+]([O-])c1ccc(NCc2ccc(Cl)cc2)nc1,.,.,.,63,39
CC1Cc2[nH]c(=S)[nH]c(=O)c2C(C)O1 (centres undefined),/,.,/,/,/
Cc1ccc(N(CC(=O)Nc2cc(Cl)ccc2Oc2ccccc2)S(C)(=O)=O)c(C)c1,12µM,.,/,.,.
CSc1ccccc1C(=O)NCCc1ccc(S(=O)(=O)N2CCCCC2)cc1,/,-102.2,5.22µM,.,.
Cc1ccccc1-c1nc(CN2CCC(C(=O)NCCc3ccccc3)CC2)c(C)o1,/,.,/,/,/
COc1cccc(CN(C)C(=O)CSCC(=O)Nc2cccc(C)c2)c1OC,?,.,?,/,/
N#Cc1ccc(Nc2nn3c(=O)c4ccccc4nc3s2)cc1,.,/,.,/,/
CN1CCN(CCCNC(=O)c2ccc(/C=C3/Sc4ccccc4N(Cc4cccc(Cl)c4)C3=O)cc2)CC1,?,?,?,.,.
C/C=C/c1ccc(OCC(=O)Nc2cc(S(=O)(=O)N3CCOCC3)ccc2N2CCCC2)c(OC)c1,?,?,13.1µM,/,/
COCCN(C(=O)COC(=O)c1c(C)nn(-c2ccccc2)c1C)c1c(N)n(Cc2ccccc2)c(=O)[nH]c1=O,/,.,/,/,/
CCOc1ccc(C(=O)NCCc2csc(-c3cccc(F)c3)n2)cc1OCC,/,.,/,/,/
CC1=CN2C(=N)/C(=C/c3cn(CCCOc4ccccc4C)c4ccccc34)C(=O)N=C2S1,.,.,.,24.3,66.9
CCCc1ccc(C(=O)O/N=C(\N)c2ccccn2)cc1,?,-70,.,.,.
CCc1cccc(C)c1NC(=O)c1cc(CN2CCCC2)on1,/,.,/,/,/
NC(=S)NN=C(Cc1ccccc1)Cc1ccccc1,?,-70,?,.,.
Cc1cc(C(=O)NCCc2ccc(Cl)cc2)no1,.,?,6.6µM,.,.
OC(CNCCC1C=Nc2ccccc21)Cn1c2ccc(Cl)cc2c2cc(Cl)ccc21 (centres undefined),?,.,2.62µM,.,.
Cc1cccc(C)c1OCCNC(=O)CCC(=O)c1ccccc1,.,.,.,.,.
COCCn1c(SCC(=O)NC(=O)NC2CCCCC2)nc2ccccc2c1=O,/,.,/,/,/
O=C(COC(=O)c1ccc(Br)c(S(=O)(=O)N2CCOCC2)c1)NCCc1ccccc1,/,.,/,/,/
COc1ccccc1N1CCN(CC(=O)c2c(C)[nH]c3cc(C)ccc23)CC1,.,.,13.1µM,.,.
CCn1c(SCC(=O)Nc2cc(S(=O)(=O)N3CCOCC3)ccc2OC)nnc1-c1ccncc1,.,.,.,.,.
SMILES,Pf growth 96h,HCMV inh,Pf growth 48h,Shiga inhibitor,Cycloheximide cs
O=C(O)c1ccc(N=C2NC(=O)C(CO)(CO)S2)cc1,?,.,.,.,.
O=C(Nc1ccccc1C(=O)N/N=C/c1ccco1)c1ccc(F)cc1,?,.,.,.,.
COc1ccc(CCNC(=O)c2nc3ncccn3n2)cc1OC,.,.,.,.,.
COc1ccc(-c2cc(C)no2)cc1S(=O)(=O)NCC(C)c1ccccc1 (centres undefined),?,.,?,.,.
Cc1ccc(NC(=O)c2ccc(S(=O)(=O)N3CCCCC3)cc2)cc1,12µM,.,?,.,.
CC(=O)N1CCCc2cc(S(=O)(=O)N3CCC(C(=O)Nc4cccc(Cl)c4C)CC3)ccc21,/,.,/,/,/
CCn1c(=O)n(CC)c2cc(N3CCCC3)c(NC(=O)c3cc(Br)ccc3OC)cc21,?,-70,9.3µM,.,.
O=C(c1cccc(F)c1)N1CC(=O)N2[C@H](CO)[C@@H](c3ccc(Br)cc3)[C@@H]2C1,/,.,/,/,/
CNC[C@@H](CC1CCCCC1)NC[C@H](CC(C)C)NCCc1cccc(C(F)(F)F)c1,1.9µM,-99,?,.,.
COc1c(C)cccc1C(=O)NC(=S)Nc1ccccc1N1CCCC1,?,.,?,.,30
Cc1nc2c(C(=O)NCCc3ccc(Cl)cc3)cnn2c(C)c1Cc1ccc(F)cc1,/,.,/,/,/
CC1CCCN(Cc2ccc(OCc3ccccc3)cc2)C1 (centres undefined),.,.,.,.,22
COc1cccc(C(=O)N/N=C(\C)CC(=O)Nc2ccc(N(C)C)cc2)c1,.,.,.,.,41
COc1ccc2[nH]c3c(=O)n4c(nc3c2c1)SCCC4,.,.,.,.,25
N#C/C(C(=O)N1CCOCC1)=C1\Nc2ccccc2S1,.,.,.,64,35
COc1cc(OC)cc(C(=O)Nc2ccc3nc4n(c(=O)c3c2)CCCCC4)c1,13µM,.,.,49,46
CCOCCCn1c(SC(C(=O)Nc2cc(C)ccc2C)c2ccccc2)nnc1-c1ccc(Cl)cc1 (centres undefined),9.28µM,.,11.7µM,.,.
O=C(/C=C/c1ccc(Cl)cc1)N(Cc1ccccc1)C1CCS(=O)(=O)C1 (centres undefined),?,.,.,.,.
O=C(CN1C(=O)NC2(CCc3ccccc32)C1=O)c1ccccc1 (centres undefined),.,.,.,.,.
CCCN(CCC)Cc1c(C(=O)N/N=C/c2c[nH]c3ccccc23)nnn1-c1nonc1N,9.28µM,.,.,.,.
COc1cccc(NC(=O)C2CCN(Cc3cnn(-c4ccccc4)c3-n3cccc3)CC2)c1,?,.,/,.,51
C#Cc1ccc([C@H]2C=C(C(=O)Nc3ccccc3)O[C@@H](OCc3ccc(CO)cc3)C2)cc1,7.38µM,/,7.38µM,.,.
Oc1ccccc1CNc1ccc(Br)cn1,.,-105,.,.,.
Cc1ccccc1-c1cc(-c2ccccc2O)n[nH]1,/,.,.,75,30
CCOc1ccccc1CNS(=O)(=O)c1cc(-c2cc(C)no2)ccc1OC,11.7µM,.,.,.,.
SMILES,Pf growth 96h,HCMV inh,Pf growth 48h,Shiga inhibitor,Cycloheximide cs
Cc1ccc(S(=O)(=O)N2CCN(S(C)(=O)=O)C2C)cc1 (centres undefined),.,.,.,/,/
Cc1ccc(/C=N/NC(=O)c2cccs2)s1,.,.,.,85,52
CCc1cccc2c3c([nH]c12)[C@@](CC)(CC(=O)O)OCC3,.,/,.,/,/
CC(=O)c1ccc(N2CCN(C(=O)c3ccc(Cn4c(=O)[nH]c5ccccc5c4=O)cc3)CC2)cc1,/,.,/,/,/
Cc1cc(C)c2c(n1)nn1c(C)c(CCC(=O)NCc3ccccc3Cl)c(C)nc21,/,.,/,/,/
COc1ccc(-c2ccc(C)cc2)cc1C1C2C=CCCC2(C)C(=O)N1Cc1ccccc1 (centres undefined),/,/,/,.,.
CCOC(=O)c1sc(-c2ccc(F)cc2)cc1N,/,.,.,125,46
CCN(CC)S(=O)(=O)c1ccc(C(=O)NCCSc2c(-c3ccc(OC)cc3)[nH]c3ccccc23)cc1,/,.,/,/,/

# Compound activity: PubChem BioAssay, National Center for Advancing Translational Sciences (NCATS)
